Some test systems named below: NCI-H23 lung; NCI-H226 lung; NCI-H322M lung; HOP-62 NSCLC; NCI-H460 lung; HOP-92 NSCLC; NCI-H522 lung; A549/ATCC NSCLC; 786-0 renal; COLO 205 colon.
What all share (assay): NCI-60 one-dose screen, 48 h (100 = growth as untreated, 0 = no growth, -100 = all killed)
Holding throughout (settings): 10 µM unless noted

For twelve compounds, growth results are on record in PubChem BioAssay (NCI).

SMILES strings stand for the structures. About 83,000 compounds went through this panel and 20% of them were active in at least one assay; those are over-represented in the sample as a whole.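 Step 1: grow cells in 96-well plates. Step 2: add test compound at a single concentration. Step 3: incubate 48 h. Step 4: record percent growth.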 A number with no mark means an inactive call. Activity calls are given as the source filed them. The calls were made as follows: active = growth percent below 10; inactive = the rest.

For `N=C(N)c1ccc(-c2ccc(-c3cc(Cl)cc(Cl)c3)o2)o1`, the growth was -75.4% (active) with NCI-H23 lung; 43.9% in the experiment with NCI-H226 lung; -77.4% (active) in the experiment with NCI-H322M lung; -72.2% (active) in the experiment with HOP-62 NSCLC; -78.3% (active) in the experiment on NCI-H460 lung; 50.5% in the experiment on HOP-92 NSCLC. The growth in the experiment on NCI-H522 lung was -70.4% (active); with A549/ATCC NSCLC, -71% (active); in the experiment with 786-0 renal it was -61.9% (active); with COLO 205 colon it was -81.7% (active).

With `O=C(Nn1c2c(sc1=NCc1ccccc1)C(=O)c1ccccc1C2=O)c1cc2ccc1CCc1ccc(cc1)CC2`, the growth is 32% with NCI-H23 lung; 66.3% in the experiment with NCI-H226 lung; 106% with NCI-H322M lung; 77.5% in the experiment on HOP-62 NSCLC; 74.9% in the experiment on NCI-H460 lung; 127% with HOP-92 NSCLC. The growth is 52.9% in the experiment on NCI-H522 lung, 80% in the experiment on A549/ATCC NSCLC, 82.7% in the experiment with 786-0 renal and 106% in the experiment on COLO 205 colon.

Turning to `O=C(CSc1nc(-c2ccccc2)[nH]c1S(=O)(=O)c1ccccc1)NC1CC1`, the growth with NCI-H23 lung is 56.6%; in the experiment on NCI-H226 lung, 85.8%; in the experiment on NCI-H322M lung it was 105%; in the experiment on HOP-62 NSCLC, 21.2%; with NCI-H460 lung it was 102%; in the experiment on HOP-92 NSCLC, 89.6%. For the same compound, the growth in the experiment with NCI-H522 lung was 76.2%; with A549/ATCC NSCLC, 42.1%; with 786-0 renal it was 94.5%; in the experiment on COLO 205 colon, -30.9% (active).

Take `N#Cc1c(-c2ccccc2)cc(-c2ccccc2)n(CCCCCC(=O)Nc2ccccc2N)c1=O`: the growth in the experiment with NCI-H23 lung is 81.2%; in the experiment on NCI-H226 lung it was 69.9%; in the experiment on NCI-H322M lung it was 81.5%; with HOP-62 NSCLC it was 82.3%; in the experiment with NCI-H460 lung it was 50.9%; in the experiment on HOP-92 NSCLC it was 51.9%. Besides, the growth in the experiment on NCI-H522 lung is 55.8%; in the experiment with A549/ATCC NSCLC, 71.2%; in the experiment on 786-0 renal, 57.6%; with COLO 205 colon, 84%.

Turning to `CCCCCCCCCCCCCCCCCCOc1ccccc1CC(=O)OCC[N+]1(C)CCCC1`, the growth in the experiment with NCI-H23 lung was 8.45% (active); in the experiment with NCI-H226 lung, 13.4%; in the experiment on NCI-H322M lung it was 68.1%; with HOP-62 NSCLC, 53.5%; with NCI-H460 lung, 27.5%; in the experiment on HOP-92 NSCLC it was 32.7%. Also, the growth in the experiment with NCI-H522 lung is 6.85% (active); in the experiment with A549/ATCC NSCLC, 23%; with 786-0 renal, 57.5%; in the experiment with COLO 205 colon it was 9.44% (active).

With `O=C1Nc2ccccc2/C1=C\c1nc(-c2ccccc2F)n2ccccc12`, the growth in the experiment on NCI-H23 lung is 33.2%; in the experiment with NCI-H226 lung it was -1.5% (active); in the experiment with NCI-H322M lung, 26%; with HOP-62 NSCLC it was -1.47% (active); in the experiment with NCI-H460 lung, -20.4% (active); in the experiment on HOP-92 NSCLC, 40.4%. The growth is -23% (active) in the experiment on NCI-H522 lung, 26.5% in the experiment on A549/ATCC NSCLC, -34.5% (active) in the experiment with 786-0 renal and 72.8% with COLO 205 colon.

Regarding `Cc1ccccc1/C=C1\CN(C(=O)OC(C)(C)C)C/C(=C\c2ccccc2C)C1=O`, the growth in the experiment on NCI-H23 lung was 8.22% (active); with NCI-H226 lung it was 42.2%; in the experiment on NCI-H322M lung, 80.9%; in the experiment with HOP-62 NSCLC, 48.2%; in the experiment on NCI-H460 lung it was -38.3% (active); in the experiment with HOP-92 NSCLC, 82.6%. Moreover, the growth with NCI-H522 lung was 20.8%; in the experiment on A549/ATCC NSCLC, 49.1%; in the experiment on 786-0 renal it was 25.8%; in the experiment with COLO 205 colon, -28.5% (active).

Consider `C=CCn1c(SCC(=O)Nc2ccc(C(=O)/C=C/c3cc4cc(OC)ccc4nc3Cl)cc2)nnc1-c1ccc(Br)cc1`, for which the growth was 78% in the experiment on NCI-H23 lung; 89.4% with NCI-H226 lung; 81.9% in the experiment on NCI-H322M lung; 99.3% in the experiment on HOP-62 NSCLC; 88.4% in the experiment on NCI-H460 lung; 70.1% in the experiment on HOP-92 NSCLC. In addition, the growth was 52.9% in the experiment on NCI-H522 lung, 70.7% in the experiment with A549/ATCC NSCLC, 80.9% in the experiment with 786-0 renal and 112% with COLO 205 colon.

In the case of `O=C(NNc1nccc(Nc2ccc(S(=O)(=O)Nc3ccncc3)cc2)n1)c1ccccc1`, the growth with NCI-H23 lung was 5.18% (active); in the experiment with NCI-H226 lung it was 108%; in the experiment with NCI-H322M lung it was 96.9%; with HOP-62 NSCLC, 89.2%; in the experiment on NCI-H460 lung, 119%; with HOP-92 NSCLC, 103%. For the same compound, the growth is 94.5% in the experiment on NCI-H522 lung, 96.8% in the experiment on A549/ATCC NSCLC, 93.8% in the experiment with 786-0 renal and 122% with COLO 205 colon.

As to `CCN(C(=O)N1CCN(c2cc3c(cc2F)c(=O)c(C(=O)O)cn3C2CC2)CC1)c1nc(-c2ccc(Cl)cc2)cs1`, the growth with NCI-H23 lung was 3.93% (active); with NCI-H226 lung, 11.9%; in the experiment with NCI-H322M lung, 11%; in the experiment with HOP-62 NSCLC, 14.2%; with NCI-H460 lung it was 8.51% (active); with HOP-92 NSCLC it was -19.2% (active). For the same compound, the growth in the experiment with NCI-H522 lung was 1.67% (active); in the experiment with A549/ATCC NSCLC it was 12.9%; in the experiment with 786-0 renal, 12.7%; in the experiment on COLO 205 colon, 0.749% (active).

Take `COc1ccc(OC)c(-c2c(C#N)c(-c3cccs3)nc3c2c(-c2ccccc2)nn3-c2ccccc2)c1`: the growth with NCI-H23 lung was 105%; in the experiment with NCI-H226 lung, 102%; in the experiment on NCI-H322M lung, 110%; in the experiment on HOP-62 NSCLC it was 105%; in the experiment with NCI-H460 lung, 101%; with HOP-92 NSCLC, 106%. Also, the growth in the experiment with NCI-H522 lung was 87.8%; with A549/ATCC NSCLC, 101%; with 786-0 renal it was 103%; in the experiment on COLO 205 colon, 110%.

Turning to `O=C(/C=C/c1cn(-c2ccccc2)nc1-c1ccc([N+](=O)[O-])cc1)c1ccc(Cl)cc1`, the growth is 48.4% in the experiment with NCI-H23 lung; 39% with NCI-H226 lung; 75.1% with NCI-H322M lung; 24.5% with HOP-62 NSCLC; 29.1% in the experiment on NCI-H460 lung; 58.5% with HOP-92 NSCLC. The growth is 23.3% in the experiment with NCI-H522 lung, 61.8% in the experiment on A549/ATCC NSCLC, -92.5% (active) in the experiment on 786-0 renal and 40.2% with COLO 205 colon.
